{"source": "PubChem BioAssay AID1063", "about": "(University of Pittsburgh Molecular Library Screening Center, 2008)", "note": "The whole screen tested about 200,000 compounds, of which about 18,000 (9%) were called active. The full list was thinned out, with actives kept by preference. A number with no mark means an inactive call. Rule as the data show it: active = inhibition above about 50%; inactive = the rest.", "data": [{"assay": "Leishmania major promastigote growth inhibition, primary screen (AID 1063);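 also: promastigotes grown with compound for 44 hours at 28 °C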", "conditions": "Leishmania major promastigotes, resazurin fluorescence viability; at 10 µM; hits give high values", "values": [{"smiles": "Cc1cc(C(=O)Cn2cnc3cc([N+](=O)[O-])ccc3c2=O)c(C)n1CC1CCCO1", "note": "(stereo not drawn)", "inhibition": "-3.96%"}, {"smiles": "Oc1ccc(CNc2ccccc2O)cc1", "inhibition": "98.9% (active)"}, {"smiles": "O=[N+]([O-])c1ccc(N2CCN(S(=O)(=O)c3ccc4ccccc4c3)CC2)cc1NCc1ccco1", "inhibition": "-0.79%"}, {"smiles": "CC1(C)CC(CC(=O)O)C(=O)O1", "note": "(stereo not drawn)", "inhibition": "-2.75%"}, {"smiles": "Cc1ccc(CN2CCN(Cc3ccc(OCCO)cc3)CC2CCO)o1", "note": "(stereo not drawn)", "inhibition": "-4.28%"}, {"smiles": "O=C(COc1ccccc1F)NNC(=O)c1ccc(N2CCCCC2)c([N+](=O)[O-])c1", "inhibition": "-1.27%"}, {"smiles": "O=C(Nc1ccccc1F)c1ccc(Cn2cc(Br)cn2)cc1", "inhibition": "-6.11%"}, {"smiles": "CC(C)C(c1nnnn1C(C)(C)C)N1CCN(Cc2cccnc2)CC1", "note": "(stereo not drawn)", "inhibition": "-1.86%"}, {"smiles": "CCC1CCCCN1C(=O)CSc1nc2c(c(=O)n(C)c(=O)n2C)n1C", "note": "(stereo not drawn)", "inhibition": "-6.11%"}, {"smiles": "O=C(N/N=C/c1ccc(OCc2ccccc2)cc1)c1ccc(O)cc1", "inhibition": "12.5%"}, {"smiles": "Cc1cccc(N=C2NN=C(c3c[nH]c4ccccc34)CS2)c1", "inhibition": "64.9% (active)"}, {"smiles": "COc1cc2c(cc1O)[C@H](Cc1ccc(Oc3cc(C[C@@H]4NCCc5cc(OC)c(O)cc54)ccc3O)cc1)NCC2", "inhibition": "2.59%"}, {"smiles": "CN1CCN(CC#CCC2(O)c3ccccc3-c3ccccc32)CC1", "inhibition": "-6.57%"}, {"smiles": "Cc1cccc(NC(=O)Nc2ccc3c(c2)OCO3)n1", "inhibition": "-1.54%"}, {"smiles": "Cc1cc(C(=O)N/N=C/c2ccccc2[N+](=O)[O-])c(C)o1", "inhibition": "-4.59%"}, {"smiles": "CSc1ccc(S(=O)(=O)NC2CCCCC2)cc1", "inhibition": "-2.31%"}, {"smiles": "O=[N+]([O-])c1ccc(NCCCN2CCOCC2)c(Cl)c1", "inhibition": "90.3% (active)"}, {"smiles": "C/C(=N/OC(=O)c1cccc(C(F)(F)F)c1)c1cnccn1", "inhibition": "-8.57%"}, {"smiles": "CC(C)(C)c1ccc(/C=C/C(=O)NC2CCS(=O)(=O)C2)cc1", "note": "(stereo not drawn)", "inhibition": "0.12%"}, {"smiles": "O=C(N/N=C\\c1ccc(Br)cc1)c1ccc(Cn2cccn2)o1", "inhibition": "1.72%"}, {"smiles": "COc1ccc(N2CCN(C(=O)COc3ccc4c(C)cc(=O)oc4c3)CC2)cc1", "inhibition": "1.16%"}, {"smiles": "O=C(Nc1ccc(NC(=O)c2ccco2)c(Cl)c1)c1cccc([N+](=O)[O-])c1", "inhibition": "-5.27%"}, {"smiles": "O=C(Nc1ccccc1Cl)/C(Cl)=C(\\Cl)S(=O)c1ccccc1", "note": "(stereo not drawn)", "inhibition": "101% (active)"}, {"smiles": "C/C(=N\\NC(=O)NC1CCCCC1)c1ccc(OC(F)F)cc1OC(F)F", "inhibition": "46.4%"}, {"smiles": "O=C(NCc1ccc(F)cc1)C(c1ccccc1)N(C(=O)c1csnn1)C1CC1", "note": "(stereo not drawn)", "inhibition": "-1.88%"}, {"smiles": "COc1ccc2ccccc2c1CNCc1ccccn1", "inhibition": "52.1% (active)"}, {"smiles": "O=C(Cc1c[nH]c2ccccc12)OCCOC(=O)Cc1c[nH]c2ccccc12", "inhibition": "94.7% (active)"}, {"smiles": "CCN(C(=O)COC(=O)c1ccc(COc2ccc3c(C)cc(=O)oc3c2)cc1)C1CCS(=O)(=O)C1", "note": "(stereo not drawn)", "inhibition": "-10.4%"}, {"smiles": "COC(=O)[C@H](Cc1ccccc1)NC(=O)N1CC(C)OC(C)C1", "note": "(stereo partly drawn)", "inhibition": "15.6%"}, {"smiles": "CC(C)C(=O)NC(NC(=S)NC1CCS(=O)(=O)C1)C(Cl)(Cl)Cl", "note": "(stereo not drawn)", "inhibition": "-3.47%"}, {"smiles": "O=C(NCCN1CCOCC1)c1cc(Sc2cccc(Cl)c2)nc2ccccc12", "inhibition": "1.33%"}, {"smiles": "O=C(Oc1cccc(O)c1)C1CCCCC1", "inhibition": "-0.1%"}, {"smiles": "CCCNS(=O)(=O)c1ccc(CCC(=O)N2CCCC2)cc1", "inhibition": "1%"}, {"smiles": "COc1ccc(S(=O)(=O)Nc2ccc(O)c(Sc3nc4ccccc4s3)c2)cc1", "inhibition": "2.71%"}, {"smiles": "N#CC1(C#N)C(C(=O)C23CC4CC(CC(C4)C2)C3)C12CCOCC2", "note": "(stereo not drawn)", "inhibition": "4.33%"}, {"smiles": "CCC(C)N(C(=O)COC(=O)C1C(C(=O)OC)=C(C)NC(C)=C1C(=O)OC)C1CCS(=O)(=O)C1", "note": "(stereo not drawn)", "inhibition": "-3.21%"}, {"smiles": "CCc1cccc(CC)c1NC(=S)NCc1ccc2[nH]c(C)cc2c1", "inhibition": "94.4% (active)"}, {"smiles": "CC(C)c1ccc(N2CCN(C(=O)c3ccccc3NC(=O)/C=C(\\C(=O)O)c3ccccc3)CC2)cc1", "inhibition": "100% (active)"}, {"smiles": "CCN(C(=O)CN1CCN(Cc2ccccc2)CC1)c1c(N)n(Cc2ccccc2)c(=O)[nH]c1=O", "inhibition": "-0.59%"}, {"smiles": "CCNC(=S)Nc1ccc(OC(F)(F)F)cc1", "inhibition": "-1.95%"}, {"smiles": "COc1ccc(CN(Cc2ccco2)S(=O)(=O)c2ccc(S(=O)(=O)N3CCCC3)cc2)cc1", "inhibition": "-4.09%"}, {"smiles": "CN(/C(=N/S(=O)(=O)c1cccs1)c1ccccc1)c1ccc(O)cc1", "inhibition": "7.12%"}, {"smiles": "O=C(COC(=O)c1cc(S(=O)(=O)N2CCCCC2)ccc1Cl)NCc1ccco1", "inhibition": "7.75%"}, {"smiles": "CCC(C)CN1CCC(CO)(Cc2ccccc2Cl)CC1", "note": "(stereo not drawn)", "inhibition": "82.2% (active)"}, {"smiles": "O=C(C1CC1)N1N=C2CCCCC2C1(O)C(F)(F)F", "note": "(stereo not drawn)", "inhibition": "-9.92%"}, {"smiles": "Cc1cc(C)cc(NC(=O)N2CCCCCCC2)c1", "inhibition": "9.55%"}, {"smiles": "COc1ccccc1CNC(=O)CNC(=O)c1cn(-c2ccccc2OC)c(=O)c2ccccc12", "inhibition": "-2.45%"}, {"smiles": "CCOC(=O)N1CCN(C(=O)CSc2nc(C)nc3c2c(=O)n(C)c(=O)n3C)CC1", "inhibition": "8.12%"}, {"smiles": "CN(C)c1ccc(/C=N/N(Cc2ccccc2)c2ccccc2)cc1", "inhibition": "3.58%"}, {"smiles": "O=C(CCC1CCCN(Cc2ccc(O)c(Cl)c2)C1)NCc1ccccc1F", "note": "(stereo not drawn)", "inhibition": "45.2%"}, {"smiles": "Cc1ccc(NC(=S)N(CCN2CCCCC2)Cc2ccco2)cc1C", "inhibition": "13.2%"}, {"smiles": "CC(=O)Nc1ccc(/C(C)=N/NC(=O)CN(c2ccccc2Br)S(C)(=O)=O)cc1", "inhibition": "50.5% (active)"}, {"smiles": "Cc1ccc(C(NC(=O)N2CCCC2)C(Cl)(Cl)Cl)cc1F", "note": "(stereo not drawn)", "inhibition": "-2.3%"}, {"smiles": "CCC(=O)N(Cc1cc2cc(OC)ccc2[nH]c1=O)c1ccccc1C", "inhibition": "3.53%"}, {"smiles": "Cc1ccc(C2CC(c3cccc(C)c3)n3nc(N)nc3N2)cc1", "note": "(stereo not drawn)", "inhibition": "67.6% (active)"}, {"smiles": "O=C(O)C1C2CC2CN1C(=O)c1ccc(Cl)cc1Cl", "note": "(stereo not drawn)", "inhibition": "-2.09%"}, {"smiles": "CC1CCN(C(=S)c2cccc([N+](=O)[O-])c2)CC1", "inhibition": "-0.83%"}, {"smiles": "NS(=O)(=O)c1ccc(NC(=S)NNC(=O)c2cccs2)cc1", "inhibition": "-4.08%"}, {"smiles": "Cc1ccc(-c2nn(-c3ccccc3)cc2/C=C/C(=O)Nc2cccc(S(N)(=O)=O)c2)cc1", "inhibition": "-2.89%"}, {"smiles": "COc1ccc(C(C(=O)NC2CCCCC2)N(C(=O)CCl)c2ccccc2Cl)cc1", "note": "(stereo not drawn)", "inhibition": "-1.95%"}, {"smiles": "CCC(C)NC(=O)CCCc1ccccc1", "note": "(stereo not drawn)", "inhibition": "13.2%"}, {"smiles": "Cn1cccc1/C=C1\\SC(=O)N(CC(=O)Nc2ccc(F)cc2)C1=O", "inhibition": "-0.17%"}, {"smiles": "CC(=O)c1ccc(S(=O)(=O)Nc2ccc(C(=O)NCC(c3ccccc3)N(C)C)cc2)cc1", "note": "(stereo not drawn)", "inhibition": "0.26%"}]}]}
